# Active and inactive are the calls of the source. Rule for the calls: active = hit-call score of the fitted dose curve at least 0.9, where 1 is the maximum; inactive = score below 0.9.
# Assays:
# Settings in all cases: mRNA level, 48 h; actives raise or lower the signal
# [1] = read-out: Cytochrome P450 3A4 (Homo sapiens) (UniProt P08684); test: LTEA_HepaRG_CYP3A4: Life Technologies and Expression Analysis (LTEA) Assay for CYP3A4 using HepaRG (AID 2283487)
# Summary of the method: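 CYP3A4 transcript measured by TaqMan qRT-PCR and normalized to three housekeeping genes after 48 h chemical exposure of human HepaRG cells. Top concentration 100 uM, half-log steps, 0.5% DMSO vehicle; gain or loss fitted against DMSO baseline.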
# [2] = read-out: DNA damage-inducible transcript 3 (DDIT3), DDIT3 (gene 1649); test: LTEA_HepaRG_DDIT3: Life Technologies and Expression Analysis (LTEA) Assay for DNA damage-inducible transcript 3 (DDIT3) using HepaRG (AID 2283488)
# Summary of the method: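 DDIT3 transcript was quantified by qRT-PCR with ACTB/GAPDH/POLR2A normalization after 48 h chemical treatment of differentiated HepaRG cells in 0.5% DMSO. Dosing was eight-point, half-log, top 100 uM, duplicate wells. Curves fitted bidirectionally versus DMSO.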
# [3] = read-out: Pro-epidermal growth factor (Homo sapiens) (UniProt P01133); test: LTEA_HepaRG_EGF: Life Technologies and Expression Analysis (LTEA) Assay for Epidermal growth factor (EGF) using HepaRG (AID 2283489)
# Summary of the method: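 HepaRG, 48 h dosing, 100 uM top, half-log x8, 0.5% DMSO. Readout: TaqMan qRT-PCR (Fluidigm array), housekeeping-normalized. Gain or loss of signal fit vs DMSO.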
# [4] = read-out: Early growth response protein 1 (EGR1) transcription factor, EGR1 (gene 1958); test: LTEA_HepaRG_EGR1: Life Technologies and Expression Analysis (LTEA) Assay for Early growth response protein 1 (EGR1) transcription factor using HepaRG (AID 2283490)
# Summary of the method: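 EGR1 transcript levels quantified by qRT-PCR (Fluidigm arrays) against three housekeeping genes after 48 h chemical exposure of HepaRG cells. Eight-point half-log series topping at 100 uM, 0.5% DMSO vehicle, analyzed for gain or loss.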
# [5] = read-out: Ezrin (EZR), EZR (gene 7430); test: LTEA_HepaRG_EZR: Life Technologies and Expression Analysis (LTEA) Assay for Ezrin (EZR) using HepaRG (AID 2283491)
# Summary of the method: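 HepaRG, 48 h chemical exposure, 8-pt half-log series from 100 uM, 0.5% DMSO vehicle, duplicates. Read-out: EZR mRNA by TaqMan qRT-PCR (Fluidigm array), housekeeping-normalized; bidirectional curve fit vs DMSO baseline.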
# [6] = read-out: Cytochrome P450 3A7 (Homo sapiens) (UniProt P24462); test: LTEA_HepaRG_CYP3A7: Life Technologies and Expression Analysis (LTEA) Assay for CYP3A7 using HepaRG (AID 2283492)
# Summary of the method: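 Human HepaRG liver cells, 48 h post-plating, switched to serum-free induction medium and exposed in duplicate for 48 h. Dosing: 100 uM top, half-log dilutions, 8 points, 0.5% DMSO vehicle. Read-out: CYP3A7 mRNA, gain or loss fitted against DMSO baseline.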
# [7] = read-out: Fatty Acid-Binding Protein 1 (FABP1), FABP1 (gene 2168); test: LTEA_HepaRG_FABP1: Life Technologies and Expression Analysis (LTEA) Assay for Fatty Acid-Binding Protein 1 (FABP1) using HepaRG (AID 2283494)
# Summary of the method: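 FABP1 expression by TaqMan qRT-PCR, normalised to three housekeeping genes, in HepaRG cells after 48 h chemical treatment. Eight-point half-log series topping at 100 uM in 0.5% DMSO, duplicates; gain or loss fitted relative to vehicle.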
# [8] = read-out: Cytochrome P450 4A22 (Homo sapiens) (UniProt Q5TCH4); test: LTEA_HepaRG_CYP4A22: Life Technologies and Expression Analysis (LTEA) Assay for Cytochrome P450 4A22 (CYP4A22) using HepaRG (AID 2283495)
# Summary of the method: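 Readout is CYP4A22 transcript induction or loss, quantified by qRT-PCR and normalized to ACTB, GAPDH and POLR2A. Human HepaRG cells receive test chemicals for 48 h at eight half-log concentrations from 100 uM in 0.5% DMSO.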
# [9] = read-out: Cytochrome P450 7A1 (Homo sapiens) (UniProt P22680); test: LTEA_HepaRG_CYP7A1: Life Technologies and Expression Analysis (LTEA) Assay for Cytochrome P450 7A1 (CYP7A1) using HepaRG (AID 2283496)
# Summary of the method: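 HepaRG, 48 h exposure, 8-pt half-log series from 100 uM, 0.5% DMSO vehicle, duplicates. Readout: TaqMan qRT-PCR mRNA vs three housekeeping genes; bidirectional curve fit against DMSO baseline.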
# CYP3A5 (gene 1577) = test: LTEA_HepaRG_CYP3A5: Life Technologies and Expression Analysis (LTEA) Assay for CYP3A5 using HepaRG (AID 2283493)
# Summary of the method: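 mRNA levels were quantified by qRT-PCR on Fluidigm arrays and normalized to three housekeeping genes. Differentiated HepaRG cells received 48 h exposure (top 100 uM, half-log steps, 0.5% DMSO vehicle, duplicate); bidirectional fitting versus DMSO.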
# Chain of Cytochrome P450 3A4 (Homo sapiens) (P08684 whole entry, looked up): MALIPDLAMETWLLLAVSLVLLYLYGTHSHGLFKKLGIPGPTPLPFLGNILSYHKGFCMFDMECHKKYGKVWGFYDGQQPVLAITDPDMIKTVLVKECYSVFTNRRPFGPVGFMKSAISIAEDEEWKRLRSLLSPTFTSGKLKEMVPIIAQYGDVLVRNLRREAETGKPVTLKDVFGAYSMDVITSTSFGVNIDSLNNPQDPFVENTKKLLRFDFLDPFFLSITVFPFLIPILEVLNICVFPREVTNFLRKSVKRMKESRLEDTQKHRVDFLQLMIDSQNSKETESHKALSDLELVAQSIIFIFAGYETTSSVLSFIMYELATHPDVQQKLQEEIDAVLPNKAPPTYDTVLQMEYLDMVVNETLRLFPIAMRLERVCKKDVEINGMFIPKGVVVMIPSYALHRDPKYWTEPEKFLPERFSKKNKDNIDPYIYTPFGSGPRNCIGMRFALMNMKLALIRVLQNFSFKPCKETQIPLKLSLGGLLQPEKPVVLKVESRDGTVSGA
# Chain of Cytochrome P450 3A7 (Homo sapiens) (P24462 whole entry, looked up): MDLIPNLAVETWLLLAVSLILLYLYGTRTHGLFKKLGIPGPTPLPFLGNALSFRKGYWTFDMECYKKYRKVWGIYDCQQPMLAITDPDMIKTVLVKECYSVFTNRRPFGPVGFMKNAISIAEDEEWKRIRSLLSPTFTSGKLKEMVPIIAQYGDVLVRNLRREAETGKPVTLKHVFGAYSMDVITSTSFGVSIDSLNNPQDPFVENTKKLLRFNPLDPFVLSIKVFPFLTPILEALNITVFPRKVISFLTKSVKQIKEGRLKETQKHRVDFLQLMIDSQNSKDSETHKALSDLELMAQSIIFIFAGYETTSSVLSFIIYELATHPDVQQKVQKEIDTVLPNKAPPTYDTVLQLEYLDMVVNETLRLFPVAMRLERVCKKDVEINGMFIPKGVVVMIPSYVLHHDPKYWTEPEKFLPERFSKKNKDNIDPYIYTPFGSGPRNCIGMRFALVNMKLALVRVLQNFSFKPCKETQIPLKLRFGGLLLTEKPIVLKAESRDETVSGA
compound,measurement,setting,value
Clc1cc(Cl)c(Cl)cc1Cl,outcome,[1],inactive
same,outcome,[2],inactive
same,outcome,[3],inactive
same,outcome,[4],inactive
same,outcome,[5],inactive
same,outcome,[6],inactive
same,outcome,[7],inactive
same,outcome,[8],inactive
same,outcome,[9],inactive
Cc1c(C(=O)O)c(O)cc2c1C(=O)c1c(O)c([C@@H]3O[C@H](CO)[C@@H](O)[C@H](O)[C@H]3O)c(O)c(O)c1C2=O,outcome,[1],inactive
same,outcome,[2],inactive
same,outcome,[3],inactive
same,outcome,[4],inactive
same,outcome,[5],inactive
same,outcome,[6],inactive
same,outcome,[7],inactive
same,outcome,[8],inactive
same,outcome,[9],inactive
NC(=O)Cn1c(=O)cc(CCN2CCN(c3nccc4sccc34)CC2)c2ccc(F)cc21,AC50,[1],5.56 µM (active)
same,AC50,[2],65.2 µM (active)
same,outcome,[3],inactive
same,outcome,[4],inactive
same,outcome,[5],inactive
same,outcome,[6],inactive
same,AC50,[7],12.3 µM (active)
same,AC50,[8],62.7 µM (active)
same,AC50,[9],21.5 µM (active)
CN[C@H]1CC[C@@H](c2ccc(Cl)c(Cl)c2)c2ccc(S(N)(=O)=O)cc21,AC50,[1],89.2 µM (active)
same,AC50,[2],63 µM (active)
same,outcome,[3],inactive
same,AC50,[4],83 µM (active)
same,outcome,[5],inactive
same,outcome,[6],inactive
same,AC50,[7],50 µM (active)
same,AC50,[8],15.8 µM (active)
same,AC50,[9],12.2 µM (active)
Cc1ccc(C)c(C)c1,outcome,[1],inactive
same,outcome,[2],inactive
same,outcome,[3],inactive
same,outcome,[4],inactive
same,outcome,[5],inactive
same,outcome,[6],inactive
same,outcome,[7],inactive
same,outcome,[8],inactive
same,outcome,[9],inactive
CC(=O)C(C)=CC1C(C)=CCCC1(C)C (stereo not drawn),outcome,[1],inactive
same,outcome,[2],inactive
same,outcome,[3],inactive
same,outcome,[4],inactive
same,outcome,[5],inactive
same,outcome,[6],inactive
same,outcome,[7],inactive
same,outcome,[8],inactive
same,outcome,[9],inactive
CCCCC(CC)COC(=O)CC(C(=O)OCC(CC)CCCC)S(=O)(=O)O (stereo not drawn),AC50,[2],71.9 µM (active)
same,outcome,[3],inactive
same,AC50,[4],85.5 µM (active)
same,outcome,[5],inactive
same,AC50,CYP3A5 (gene 1577),82.9 µM (active)
same,AC50,[7],91.6 µM (active)
same,outcome,[8],inactive
same,AC50,[9],92 µM (active)
CC(C)c1ccc(C(=O)N=C(N)N)cc1S(C)(=O)=O,AC50,[1],9.24 µM (active)
same,AC50,[2],0.545 µM (active)
same,AC50,[3],0.69 µM (active)
same,AC50,[4],0.337 µM (active)
same,outcome,[5],inactive
same,AC50,[6],0.74 µM (active)
same,outcome,[7],inactive
same,AC50,[8],8.37 µM (active)
same,outcome,[9],inactive
CCOC(=O)CCC(=O)OCC,outcome,[1],inactive
same,outcome,[2],inactive
same,outcome,[3],inactive
same,outcome,[4],inactive
same,outcome,[5],inactive
same,outcome,[6],inactive
same,outcome,[7],inactive
same,outcome,[8],inactive
same,outcome,[9],inactive
CCOC(=O)C(C)(C)Oc1ccc(Cl)cc1,outcome,[2],inactive
same,outcome,[3],inactive
same,outcome,[4],inactive
same,outcome,[5],inactive
same,outcome,[6],inactive
same,outcome,CYP3A5 (gene 1577),inactive
same,outcome,[7],inactive
same,AC50,[8],25.7 µM (active)
same,outcome,[9],inactive
Nc1ccccc1N,outcome,[2],inactive
same,outcome,[3],inactive
same,AC50,[4],30 µM (active)
same,outcome,[5],inactive
same,AC50,CYP3A5 (gene 1577),51.3 µM (active)
same,AC50,[7],72.6 µM (active)
same,AC50,[8],64.6 µM (active)
same,AC50,[9],79.9 µM (active)
NCCO,outcome,[1],inactive
same,outcome,[2],inactive
same,outcome,[3],inactive
same,outcome,[4],inactive
same,outcome,[5],inactive
same,outcome,[6],inactive
same,outcome,[7],inactive
same,outcome,[8],inactive
same,outcome,[9],inactive
CCNc1cccc(C)c1,outcome,[1],inactive
same,outcome,[2],inactive
same,outcome,[3],inactive
same,outcome,[4],inactive
same,outcome,[5],inactive
same,outcome,[6],inactive
same,outcome,[7],inactive
same,outcome,[8],inactive
same,outcome,[9],inactive
CCCCN(CCCC)CCCC,outcome,[1],inactive
same,outcome,[2],inactive
same,outcome,[3],inactive
same,outcome,[4],inactive
same,outcome,[5],inactive
same,outcome,[6],inactive
same,outcome,[7],inactive
same,outcome,[8],inactive
same,outcome,[9],inactive
CCCCCCCCCCCCCO,outcome,[1],inactive
same,outcome,[2],inactive
same,outcome,[3],inactive
same,outcome,[4],inactive
same,outcome,[5],inactive
same,outcome,[6],inactive
same,outcome,[7],inactive
same,outcome,[8],inactive
same,outcome,[9],inactive
Cc1nc(-c2ccc3c(c2)CCN(CCC2CCC(NC(=O)/C=C/c4ccc(F)cc4)CC2)CC3)no1 (stereo not drawn),outcome,[1],inactive
same,outcome,[2],inactive
same,outcome,[3],inactive
same,outcome,[4],inactive
same,outcome,[5],inactive
same,outcome,[6],inactive
same,outcome,[7],inactive
same,outcome,[8],inactive
same,outcome,[9],inactive
Nc1ccc(S(=O)(=O)c2ccc(N)cc2)cc1,outcome,[1],inactive
same,outcome,[2],inactive
same,outcome,[4],inactive
same,outcome,[5],inactive
same,outcome,[6],inactive
same,outcome,CYP3A5 (gene 1577),inactive
same,outcome,[7],inactive
same,outcome,[8],inactive
same,outcome,[9],inactive
CC1(C)NC(=O)NC1=O,outcome,[1],inactive
same,outcome,[2],inactive
same,outcome,[3],inactive
same,outcome,[4],inactive
same,outcome,[5],inactive
same,outcome,[6],inactive
same,outcome,[7],inactive
same,outcome,[8],inactive
same,outcome,[9],inactive
FC(F)(F)C(F)(F)C(F)(F)C(F)(F)C(F)(F)C(F)(F)CCI,outcome,[1],inactive
same,outcome,[2],inactive
same,outcome,[3],inactive
same,outcome,[4],inactive
same,outcome,[5],inactive
same,outcome,[6],inactive
same,outcome,[7],inactive
same,outcome,[8],inactive
same,outcome,[9],inactive
OC[C@@H](O)[C@@H](O)[C@H](O)[C@H](O)CO,outcome,[1],inactive
same,outcome,[2],inactive
same,outcome,[3],inactive
same,outcome,[4],inactive
same,outcome,[5],inactive
same,outcome,[6],inactive
same,outcome,[7],inactive
same,outcome,[8],inactive
same,outcome,[9],inactive
CNCc1cc(F)ccc1Oc1ccc(Cl)c(Cl)c1,AC50,[2],77 µM (active)
same,AC50,[3],79.4 µM (active)
same,AC50,[4],83 µM (active)
same,outcome,[5],inactive
same,AC50,[6],77.5 µM (active)
same,outcome,CYP3A5 (gene 1577),inactive
same,AC50,[7],84 µM (active)
same,AC50,[8],74.9 µM (active)
same,AC50,[9],85.1 µM (active)
O=C(O)CCCCC(=O)O,outcome,[1],inactive
same,outcome,[2],inactive
same,outcome,[3],inactive
same,outcome,[4],inactive
same,outcome,[5],inactive
same,outcome,[6],inactive
same,outcome,[7],inactive
same,outcome,[8],inactive
same,outcome,[9],inactive
Cc1cccc(Nc2cc(Cl)nc(SCC(=O)O)n2)c1C,outcome,[2],inactive
same,outcome,[3],inactive
same,outcome,[4],inactive
same,outcome,[5],inactive
same,AC50,[7],16.7 µM (active)
same,AC50,[8],16.7 µM (active)
same,AC50,[9],19.5 µM (active)

# Reference: PubChem BioAssay (EPA / NIEHS)
